SMILES strings stand for the structures. About 480 (40%) of roughly 1,200 compounds were called active. About 29% were inconclusive and are not listed. Calls follow the shape of the dose curve; as a rule, active = well fitted inhibition curve with a large enough effect; inconclusive = small, poorly fitted or top-dose-only effect; inactive = no such curve, though single readings can be large or run the other way. The list shows a part of the results.
Potency is read from the fitted curve at half-maximal effect.

The test is described as follows: qHTS Assay to Find Inhibitors of Chronic Active B-Cell Receptor Signaling: Hit Validation in Primary Screen. Also: nearly all actives have a fitted effect of over 75% in size. The settings on record: ABC-DLBCL IkB-luc/CBR ratio luminescence, 4 h; series mostly up to 46.1 µM. A digest of the protocol:
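Concentration series (3 nM to 46 uM) tested on TMD8 cells induced with doxycycline for 4 h. Filter-corrected green (IkBa fusion) over red (unfused) luciferase signal; Data were normalised to 10 uM MG-132 and untreated cell wells.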
(Quantitative high-throughput screening tests each substance at several concentrations.)
Regarding `CCCNc1nc(-c2ccccc2)c(C(=O)OCC)cc1C#N`, the Potency is 18.4 µM (active).

`Oc1ccc(-c2nc3cnccn3c2Nc2ccc3c(c2)OCCO3)cc1`: the Potency is 23.1 µM (active). Then `CCOc1ccc(C(=O)NC(=S)Nc2cccc(S(=O)(=O)NC3=NCCC3)c2)cc1`, with 18.4 µM (active); and `COC(=O)c1cnc(Oc2ccc(NC(=O)NC(=O)c3c(OC)cccc3OC)cc2)cc1C(F)(F)F`, with 1.84 µM (active); and `Nc1ncnc2c1ncn2[C@@H]1O[C@H](CNC(=O)[C@@H]2CCCN2S(=O)(=O)c2ccc(F)cc2)[C@@H](O)[C@H]1O`, with “inactive”. For `Cc1cc(=O)[nH]c2ccc(S(=O)(=O)Nc3ccc(O)cc3)cc12` the value was “inactive”. With `COc1cc2c(cc1OC)-c1cc(Nc3ccc(C)cc3)nc(=O)n1CC2`, the Potency was 18.4 µM (active). For `COc1cc(OC)c2c(c1)OC(=O)CC2c1cc(OC)c(OC)c(OC)c1` (centres undefined) the value was “inactive”; for `Cn1c(=S)c2[nH]c(SCCN3CCCC3)nc2n(C)c1=O`, “inactive”.

Regarding `CCOc1ncccc1C(=O)N1CCN(c2cc(Cl)ccc2C)CC1`, the Potency was 8.2 µM (active).

As for `COc1ccc(N(C(=O)c2ccccc2C)S(=O)(=O)c2cccs2)cc1`, the Potency was 5.17 µM (active). Then `CCOc1cc(C(=O)N/N=C/C(Br)=C/c2ccccc2)cc(OCC)c1OCC`, with 2.59 µM (active); and `Cc1ccc(Sc2c(CO)c(-c3ccccc3)nn2C)cc1`, with 5.17 µM (active); and `COCCNC(=S)N/N=C(\C)c1ccc(Cl)s1`, with “inactive”. For `COc1cc(Nc2c3c(nc4ccccc24)CCC3)cc(OC)c1OC` the value was 18.4 µM (active); for `OCc1ccnc2c(O)cccc12`, “inactive”; for `Cc1c(C(=O)N/N=C/c2ccc(Cl)cc2)[nH]c2ccc(Cl)cc12`, 0.731 µM (active).

Take `COc1ccc(OC)c(Nc2c3c(nc4ccccc24)CCC3)c1`: the Potency was 14.6 µM (active). For `Cc1ccc(S(=O)(=O)Nc2cccc(-c3ccc4nncn4n3)c2)cc1` the value was 16.4 µM (active); for `Cn1c(=S)[nH]c2c(c1=O)C(C)(C)Cc1ccccc1-2`, “inactive”. Consider `Cc1cc(NC2CCCCC2)nc2ccccc12`, for which the Potency result is “inactive”.

For `CCCc1nnc(NC(=S)Nc2ccccc2)s1`, the Potency was 0.164 µM (active). Consider `COc1ccc(CN2C[C@H]3CCCN3c3cc(Br)ccc3S2(=O)=O)cc1`, for which the Potency was 6.51 µM (active). For `CC1CCc2c(sc(NC(=O)CSc3nc(N)cc(=O)[nH]3)c2C(N)=O)C1` (centres undefined) the value was 10.3 µM (active); for `O=C(N/N=C/c1ccc(O)cc1)c1[nH]c2ccc(Br)cc2c1-c1ccccc1`, 1.3 µM (active); for `CCCn1nnc(NC(=S)NC(=O)Cc2ccccc2)n1`, “inactive”.

As for `COc1cc2c(c(OC)c1OC)C(c1ccc(C)cc1)CC(=O)O2` (centres undefined), the Potency entry is “inactive”. For `Cc1cccc(NS(=O)(=O)c2ccc(-c3cnc(C4CC4)o3)cc2)c1C` the value was 0.92 µM (active).

As for `COc1cc(OC)c2c(-c3cccc(-c4ccc(O)cc4)c3)cc(=O)oc2c1`, the Potency was 2.59 µM (active). For `COc1cc(OC)c2c(-c3cccc(-c4ccc(NC(C)=O)cc4)c3)cc(=O)oc2c1` the value was 2.59 µM (active); for `COc1cc(OC)c2c(-c3cccc(-c4cccc(N)c4)c3)cc(=O)oc2c1`, 6.51 µM (active). For `Cc1c(CCC(=O)N2CCC(C(=O)O)(c3ccccc3)CC2)c(=O)oc2cc3oc4c(c3cc12)CCCC4` the value was “inactive”; for `Cc1[nH][nH]c(=O)c1C(c1c(C)[nH][nH]c1=O)c1cn(Cc2ccc(F)cc2)c2ccccc12`, 14.6 µM (active). With `CCCCN(C(=O)CSc1nc2ccccc2n1CC)C1CCS(=O)(=O)C1` (centres undefined), the Potency entry was “inactive”.

Turning to `COC(=O)C1C(O)=C(C=Nc2cccc3ccccc23)C(=O)CC1(C)C` (centres undefined), the Potency was 18.4 µM (active). For `O=C(Oc1ccc(F)cc1C(=O)/C=C/c1cccs1)c1cccc([N+](=O)[O-])c1` the value was 1.46 µM (active). In the case of `COc1c(Cl)cc(C(=O)NN)cc1Cl`, the Potency result is “inactive”.

In the case of `Cc1cc(C(=O)OCC(=O)Nc2c(Cl)cccc2Cl)c(C)o1`, the Potency entry is “inactive”. On to `Oc1[nH]c2ccc(Br)cc2c1N=NC(=S)Nc1ccc(F)cc1`, for which the Potency result is “inactive”. Then `O=C(Nc1nnc(SCc2ccc(F)cc2)s1)c1ccccn1`, with “inactive”; and `CC1=Nc2cc(C(=O)NC3CCCCC3)ccc2Sc2ccc(Cl)cc21`, with 2.31 µM (active). Then `COc1ccccc1-c1nnc2n1N=C(c1ccc(O)c(O)c1)CS2`, with 0.206 µM (active); and `CCOc1ccc2nc(N3C(=O)CNC3=S)sc2c1`, with “inactive”; and `Cc1ccccc1-c1nc2c3ccccc3nc(=S)n2[nH]1`, with “inactive”. Then `CCc1ccc(/C=N/NC(=O)c2cc(C3CC3)nc3ccccc23)s1`, with 16.4 µM (active); and `CC(C)NC(=S)N=Nc1c(O)[nH]c2ccc([N+](=O)[O-])cc12`, with “inactive”; and `C=CCNc1ncnc2c1ncn2C1OC(CO)C(O)C1O` (centres undefined), with 23.1 µM (active).

In the case of `CCn1ncc(C2=NOC(C(=O)NCc3ccccc3)C2)c1C` (centres undefined), the Potency was 18.4 µM (active). For `Cc1ccc(NC(=O)C(=O)NCC2CCCN2S(=O)(=O)c2cccs2)cc1C` (centres undefined) the value was “inactive”; for `S=C(NCCN1CCOCC1)N/N=C/c1cccs1`, “inactive”; for `Oc1ccccc1-n1c(-c2ccccc2)ccc1-c1ccccc1`, “inactive”. `Cc1ccc(C2OCC3(CO)COC(c4ccc(C)cc4)N23)cc1` (centres undefined): the Potency result is “inactive”. Then `S=c1nc2ccccc2c2nc(-c3ccccc3Cl)[nH]n12`, with “inactive”.

With `COc1ccc(C2=Nn3c(nnc3C3CCCCC3)SC2)cc1OC`, the Potency was 2.31 µM (active). With `CCOC(=O)c1cnc(Nc2nc3ccccc3o2)nc1CSC(=S)N(CC)CC`, the Potency result is “inactive”.

Regarding `Cc1nn(-c2ccccc2)c(C)c1/C=N/NC(=O)c1cc(-c2cccs2)[nH]n1`, the Potency is 3.26 µM (active).

`COC(=O)C1C(O)=C(C=Nc2ccccc2)C(=O)CC1(C)C` (centres undefined): the Potency was 16.4 µM (active).

Consider `Cc1ccc(-c2ccccc2NC(=O)CS(=O)CC(=O)Nc2ccc(C)c(Cl)c2)o1` (centres undefined), for which the Potency entry is “inactive”. For `Cc1cccc(NC(=S)N=Nc2c(O)n(C)c3ccc(S(=O)(=O)N4CCOCC4)cc23)c1` the value was “inactive”; for `CCc1nnc(NC(=S)Nc2ccccc2)s1`, 0.651 µM (active). For `Cc1cc(Cl)n2c(nc3ccccc32)c1C#N` the value was 1.84 µM (active); for `Cc1ccc(-c2cc(C(=O)N/N=C/c3c(C)nn(-c4ccccc4)c3C)[nH]n2)cc1`, 2.31 µM (active); for `Cc1nn(-c2ccccc2)c(C)c1/C=N/NC(=O)c1cc(-c2ccccc2)n[nH]1`, 2.31 µM (active). Regarding `Cc1ccc(/C=N/NC(=O)C2COc3ccccc3O2)s1` (centres undefined), the Potency is 23.1 µM (active). Then `Cc1ccccc1NC(=S)c1ccc2ccccc2n1`, with “inactive”; and `N#CC(C(=S)Nc1ccccc1)c1nc2ccccc2[nH]1` (centres undefined), with “inactive”. Then `COc1ccc(COc2cc(-c3cccc(OC)c3)nc3ccc(N)cc23)cc1`, with 2.91 µM (active); and `COc1cccc(-c2nnc(SCC(=O)Nc3cc(C)on3)o2)c1`, with “inactive”; and `COc1ccc(OC)c(C2CC(=O)Nc3n[nH]c(-c4ccccc4)c32)c1` (centres undefined), with “inactive”. For `C/C(=N\NC(=O)c1c([N+](=O)[O-])c(C)nn1C)c1ccc(NC(=O)C2CCCC2)cc1` the value was 9.2 µM (active). Consider `COc1ccc(CCCC(=O)N/N=C/c2cccc(OC)c2O)cc1C`, for which the Potency result was “inactive”. On to `CCOc1ccc(C2=Nn3c(nnc3-c3ccccc3OC)SC2)cc1`, for which the Potency was 0.0731 µM (active). On to `C[C@@H]1C[C@H]2[C@@H]3C[C@H](F)C4=CC(=O)C=C[C@]4(C)[C@@]3(F)[C@@H](O)C[C@]2(C)[C@@]1(O)C(=O)CO`, for which the Potency result is “inactive”. For `CC/C(=N/Nc1ccc(Cl)cc1)c1cnnc(SC)n1` the value was “inactive”. As to `CNC(=S)N/N=C/c1ccco1`, the Potency entry was “inactive”. For `COc1ccc(-c2cccc(-c3cc(=O)oc4cc(OC)cc(OC)c34)c2)cc1` the value was 1.16 µM (active); for `COc1cc(OC)c2c(-c3cccc(-c4ccc(OC)c(F)c4)c3)cc(=O)oc2c1`, 1.16 µM (active). Then `COc1cc(OC)c2c(-c3cccc(-c4sccc4C(C)=O)c3)cc(=O)oc2c1`, with 5.17 µM (active); and `COc1cc(OC)c2c(-c3cccc(-c4ccc(N(C)C)cc4)c3)cc(=O)oc2c1`, with 2.06 µM (active); and `COCCNC(=S)N/N=C(\C)c1ccc(Cl)c(Cl)c1Cl`, with “inactive”. Take `O=C1OCC2=C1C(c1ccc(F)cc1)c1cc3c(cc1N2)OCO3` (centres undefined): the Potency is 0.116 µM (active).

Regarding `C/C(=N\NC(N)=S)c1cc(-c2ccccc2)c(-c2ccccc2)s1`, the Potency result was “inactive”. Take `CC(=O)Nc1ccc(S(=O)(=O)N2c3ccccc3C(C)=CC2(C)C)cc1`: the Potency was 4.11 µM (active).

For `CCN(CC)S(=O)(=O)c1ccc(N/N=C(\C)c2ccc(OC)cc2O)nc1`, the Potency entry is “inactive”.

In the case of `O=C(Oc1c(CN2CCOCC2)cc(Cl)c2cccnc12)c1ccc(F)cc1`, the Potency result was “inactive”. For `CCOc1ccccc1NS(=O)(=O)c1ccc(-c2cnc(C3CC3)o2)cc1` the value was 0.82 µM (active); for `COc1ccc(NC(=S)N=Nc2c(O)[nH]c3ccccc23)cc1`, “inactive”. Then `COc1ccc(-c2c/c(=N\c3nc(-c4ccccc4)c(C)s3)c3ccccc3o2)cc1O`, with 8.2 µM (active); and `CC(C)n1c(SCC(=O)Nc2ccccc2)nc2c1c(=O)n(C)c(=O)n2C`, with 18.4 µM (active); and `COc1cc2c(cc1C1NC(=S)NC(C)=C1C(N)=O)CCCC2` (centres undefined), with “inactive”. For the molecule `COc1ccc(C=C2c3ccccc3C(=O)c3ccccc32)c(OC)c1`, the Potency was 4.61 µM (active).

In the case of `N#Cc1cccc2c1-c1ccccc1/C2=N/NC(N)=S`, the Potency result is “inactive”. For `CCc1ccc(CNC(=O)Cc2ccc(NC(=O)C3=C(C)OCCS3)cc2)cc1` the value was 2.06 µM (active); for `CCOc1cccc(/C=C/c2ccc3cccc(O)c3n2)c1OC`, “inactive”.
